In ChEMBL document CHEMBL1961873, “Compounds: GSK PKIS; Assays: Nanosyn kinase panel” (2012):

Experiments:
[1] = biological target: Calcium/calmodulin-dependent protein kinase type II subunit alpha (Homo sapiens) (UniProt Q9UQM7); conditions: at 1 µM;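 further: reported value is a mean percent inhibition of CAMK2A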
[2] = biological target: Calcium/calmodulin-dependent protein kinase type II subunit delta (Homo sapiens) (UniProt Q13557); conditions: at 0.1 µM
[3] = biological target: Calcium/calmodulin-dependent protein kinase type II subunit delta (Homo sapiens) (UniProt Q13557); conditions: at 1 µM
[4] = biological target: T1, Calcium/calmodulin-dependent protein kinase type IV (Homo sapiens) (UniProt Q16566); conditions: at 0.1 µM
T1 sequence (whole entry): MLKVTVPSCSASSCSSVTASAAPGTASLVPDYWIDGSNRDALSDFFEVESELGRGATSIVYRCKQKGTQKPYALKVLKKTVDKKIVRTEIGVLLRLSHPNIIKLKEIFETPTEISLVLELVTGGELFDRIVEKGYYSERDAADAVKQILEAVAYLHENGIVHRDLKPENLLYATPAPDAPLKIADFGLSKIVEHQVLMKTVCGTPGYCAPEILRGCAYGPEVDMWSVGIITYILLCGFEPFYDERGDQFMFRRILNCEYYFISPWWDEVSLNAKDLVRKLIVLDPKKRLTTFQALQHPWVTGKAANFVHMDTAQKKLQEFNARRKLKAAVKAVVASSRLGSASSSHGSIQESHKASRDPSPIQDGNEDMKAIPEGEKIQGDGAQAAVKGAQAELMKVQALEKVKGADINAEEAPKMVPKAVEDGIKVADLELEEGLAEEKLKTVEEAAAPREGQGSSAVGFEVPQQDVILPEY

[5] = biological target: T1, Calcium/calmodulin-dependent protein kinase type IV (Homo sapiens); conditions: at 1 µM
[6] = biological target: T2, Serine/threonine-protein kinase Chk1 (Homo sapiens) (UniProt O14757); conditions: at 0.1 µM
T2 sequence (whole entry): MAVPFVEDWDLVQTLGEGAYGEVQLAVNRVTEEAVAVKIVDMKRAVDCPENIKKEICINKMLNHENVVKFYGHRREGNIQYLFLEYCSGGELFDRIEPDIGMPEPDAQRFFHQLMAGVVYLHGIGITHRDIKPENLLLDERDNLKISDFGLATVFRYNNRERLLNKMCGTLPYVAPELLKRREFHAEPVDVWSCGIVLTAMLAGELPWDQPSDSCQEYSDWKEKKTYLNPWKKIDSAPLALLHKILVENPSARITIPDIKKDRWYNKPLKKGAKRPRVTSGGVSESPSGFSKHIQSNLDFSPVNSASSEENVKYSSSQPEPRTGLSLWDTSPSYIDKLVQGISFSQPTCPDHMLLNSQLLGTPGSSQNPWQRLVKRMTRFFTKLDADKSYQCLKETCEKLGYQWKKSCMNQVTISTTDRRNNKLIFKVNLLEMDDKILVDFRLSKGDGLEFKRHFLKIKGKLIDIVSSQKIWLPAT

[7] = biological target: T2, Serine/threonine-protein kinase Chk1 (Homo sapiens); conditions: at 1 µM
[8] = biological target: Serine/threonine-protein kinase Chk2 (Homo sapiens) (UniProt O96017); conditions: at 0.1 µM
[9] = biological target: Serine/threonine-protein kinase Chk2 (Homo sapiens) (UniProt O96017); conditions: at 1 µM
[10] = biological target: Death-associated protein kinase 1 (Homo sapiens) (UniProt P53355); conditions: at 0.1 µM
[11] = biological target: Death-associated protein kinase 1 (Homo sapiens) (UniProt P53355); conditions: at 1 µM
[12] = biological target: T3, Serine/threonine-protein kinase DCLK2 (Homo sapiens) (UniProt Q8N568); conditions: at 0.1 µM
T3 sequence (whole entry): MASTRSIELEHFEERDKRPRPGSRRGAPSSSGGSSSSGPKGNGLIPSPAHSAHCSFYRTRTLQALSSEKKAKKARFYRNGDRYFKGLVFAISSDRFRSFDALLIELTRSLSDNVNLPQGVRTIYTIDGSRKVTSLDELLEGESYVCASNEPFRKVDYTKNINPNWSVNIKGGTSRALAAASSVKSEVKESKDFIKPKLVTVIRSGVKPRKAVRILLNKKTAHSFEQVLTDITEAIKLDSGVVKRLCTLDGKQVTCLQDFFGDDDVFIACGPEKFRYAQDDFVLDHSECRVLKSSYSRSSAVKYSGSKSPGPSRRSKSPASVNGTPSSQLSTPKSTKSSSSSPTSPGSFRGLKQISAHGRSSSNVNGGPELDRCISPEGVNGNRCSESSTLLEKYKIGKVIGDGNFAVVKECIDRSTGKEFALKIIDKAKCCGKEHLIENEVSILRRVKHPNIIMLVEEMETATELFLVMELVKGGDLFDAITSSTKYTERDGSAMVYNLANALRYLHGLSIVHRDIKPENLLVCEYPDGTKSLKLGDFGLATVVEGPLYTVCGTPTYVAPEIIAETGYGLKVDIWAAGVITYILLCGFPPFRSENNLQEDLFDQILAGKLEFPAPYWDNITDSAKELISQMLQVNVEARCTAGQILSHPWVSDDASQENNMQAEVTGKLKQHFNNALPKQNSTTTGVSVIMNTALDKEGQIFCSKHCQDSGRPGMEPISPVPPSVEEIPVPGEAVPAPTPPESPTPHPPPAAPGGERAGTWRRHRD

[13] = biological target: T3, Serine/threonine-protein kinase DCLK2 (Homo sapiens); conditions: at 1 µM
[14] = biological target: MAP kinase-activated protein kinase 2 (Homo sapiens) (UniProt P49137); conditions: at 0.1 µM
[15] = biological target: MAP kinase-activated protein kinase 2 (Homo sapiens) (UniProt P49137); conditions: at 1 µM
[16] = biological target: MAP kinase-activated protein kinase 3 (Homo sapiens) (UniProt Q16644); conditions: at 0.1 µM
[17] = biological target: MAP kinase-activated protein kinase 3 (Homo sapiens) (UniProt Q16644); conditions: at 1 µM
[18] = biological target: Serine/threonine-protein kinase MARK1 (Homo sapiens) (UniProt Q9P0L2); conditions: at 0.1 µM
[19] = biological target: Serine/threonine-protein kinase MARK1 (Homo sapiens) (UniProt Q9P0L2); conditions: at 1 µM
[20] = biological target: MAP/microtubule affinity-regulating kinase 3 (Homo sapiens) (UniProt P27448); conditions: at 0.1 µM;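 further: mean percent inhibition of MARK3 kinase activity, measured within the GSK PKIS screening panel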

Chain of MAP kinase-activated protein kinase 3 (Homo sapiens) (Q16644 whole entry, looked up): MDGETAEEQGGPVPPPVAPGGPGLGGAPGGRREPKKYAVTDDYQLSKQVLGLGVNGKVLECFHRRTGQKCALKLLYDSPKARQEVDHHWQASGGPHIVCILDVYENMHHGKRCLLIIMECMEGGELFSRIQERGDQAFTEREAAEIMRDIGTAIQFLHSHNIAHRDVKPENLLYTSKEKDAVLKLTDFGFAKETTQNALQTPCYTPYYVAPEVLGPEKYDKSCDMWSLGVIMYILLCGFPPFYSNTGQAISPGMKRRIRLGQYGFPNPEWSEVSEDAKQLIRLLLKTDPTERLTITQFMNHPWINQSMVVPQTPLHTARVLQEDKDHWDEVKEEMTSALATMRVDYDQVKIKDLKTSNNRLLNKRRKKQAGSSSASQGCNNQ
Chain of Calcium/calmodulin-dependent protein kinase type II subunit delta (Homo sapiens) (Q13557 whole entry): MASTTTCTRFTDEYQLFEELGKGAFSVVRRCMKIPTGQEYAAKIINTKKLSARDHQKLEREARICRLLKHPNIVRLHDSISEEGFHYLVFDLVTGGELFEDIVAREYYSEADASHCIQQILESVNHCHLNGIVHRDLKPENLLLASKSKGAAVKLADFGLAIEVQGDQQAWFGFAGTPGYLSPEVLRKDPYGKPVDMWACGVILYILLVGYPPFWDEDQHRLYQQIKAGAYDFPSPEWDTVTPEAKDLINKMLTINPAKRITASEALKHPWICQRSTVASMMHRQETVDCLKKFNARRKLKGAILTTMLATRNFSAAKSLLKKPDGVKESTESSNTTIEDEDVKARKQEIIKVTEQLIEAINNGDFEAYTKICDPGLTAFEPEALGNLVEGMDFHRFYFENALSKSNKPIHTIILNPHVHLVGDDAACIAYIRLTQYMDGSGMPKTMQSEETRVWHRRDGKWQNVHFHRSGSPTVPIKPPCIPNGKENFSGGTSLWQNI
Chain of MAP kinase-activated protein kinase 2 (Homo sapiens) (P49137 whole entry, looked up): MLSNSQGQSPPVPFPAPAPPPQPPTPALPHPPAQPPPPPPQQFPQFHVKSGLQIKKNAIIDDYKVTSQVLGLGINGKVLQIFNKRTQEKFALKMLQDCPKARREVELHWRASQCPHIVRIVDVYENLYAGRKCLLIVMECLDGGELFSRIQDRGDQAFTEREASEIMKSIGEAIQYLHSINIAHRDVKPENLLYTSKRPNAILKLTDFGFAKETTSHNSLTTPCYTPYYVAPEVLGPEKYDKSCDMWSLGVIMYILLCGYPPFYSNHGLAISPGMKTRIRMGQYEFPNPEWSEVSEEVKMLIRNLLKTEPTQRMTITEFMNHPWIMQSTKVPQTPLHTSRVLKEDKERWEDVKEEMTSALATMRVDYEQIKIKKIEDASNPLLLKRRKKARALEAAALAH
Chain of Serine/threonine-protein kinase MARK1 (Homo sapiens) (Q9P0L2 whole entry, looked up): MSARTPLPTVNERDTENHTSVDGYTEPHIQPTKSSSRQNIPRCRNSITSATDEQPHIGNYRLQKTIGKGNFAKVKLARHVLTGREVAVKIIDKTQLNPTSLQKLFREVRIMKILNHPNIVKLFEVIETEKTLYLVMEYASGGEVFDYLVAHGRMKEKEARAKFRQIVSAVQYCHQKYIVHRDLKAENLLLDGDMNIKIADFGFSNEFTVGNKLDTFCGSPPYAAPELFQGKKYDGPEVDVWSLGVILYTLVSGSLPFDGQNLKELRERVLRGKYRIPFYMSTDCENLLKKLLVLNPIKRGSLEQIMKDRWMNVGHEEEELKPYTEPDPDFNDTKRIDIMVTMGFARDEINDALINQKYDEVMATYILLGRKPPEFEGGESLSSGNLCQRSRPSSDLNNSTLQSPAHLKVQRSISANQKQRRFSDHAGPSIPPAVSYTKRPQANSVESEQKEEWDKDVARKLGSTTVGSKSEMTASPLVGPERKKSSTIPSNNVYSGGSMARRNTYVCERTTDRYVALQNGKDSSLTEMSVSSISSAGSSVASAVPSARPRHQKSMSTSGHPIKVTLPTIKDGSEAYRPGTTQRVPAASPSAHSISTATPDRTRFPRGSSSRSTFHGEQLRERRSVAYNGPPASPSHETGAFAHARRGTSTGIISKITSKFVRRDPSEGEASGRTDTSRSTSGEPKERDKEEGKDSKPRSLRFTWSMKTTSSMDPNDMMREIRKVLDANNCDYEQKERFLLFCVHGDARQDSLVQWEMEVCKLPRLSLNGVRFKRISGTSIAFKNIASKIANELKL
Chain of Serine/threonine-protein kinase Chk2 (Homo sapiens) (O96017 whole entry): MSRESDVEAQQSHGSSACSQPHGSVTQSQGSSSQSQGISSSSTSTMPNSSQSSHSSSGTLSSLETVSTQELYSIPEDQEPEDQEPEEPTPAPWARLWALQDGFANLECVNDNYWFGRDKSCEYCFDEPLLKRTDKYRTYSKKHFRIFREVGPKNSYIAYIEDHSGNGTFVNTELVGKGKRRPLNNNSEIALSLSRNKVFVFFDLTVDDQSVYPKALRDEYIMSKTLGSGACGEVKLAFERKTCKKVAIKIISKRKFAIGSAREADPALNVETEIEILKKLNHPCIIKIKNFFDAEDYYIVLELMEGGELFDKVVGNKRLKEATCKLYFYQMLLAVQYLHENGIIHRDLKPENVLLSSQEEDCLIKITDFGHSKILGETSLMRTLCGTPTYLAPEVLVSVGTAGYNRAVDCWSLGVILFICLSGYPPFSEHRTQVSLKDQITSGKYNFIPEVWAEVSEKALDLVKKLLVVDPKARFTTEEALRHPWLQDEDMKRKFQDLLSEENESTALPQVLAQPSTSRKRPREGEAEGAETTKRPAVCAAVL
Chain of Calcium/calmodulin-dependent protein kinase type II subunit alpha (Homo sapiens) (Q9UQM7 whole entry): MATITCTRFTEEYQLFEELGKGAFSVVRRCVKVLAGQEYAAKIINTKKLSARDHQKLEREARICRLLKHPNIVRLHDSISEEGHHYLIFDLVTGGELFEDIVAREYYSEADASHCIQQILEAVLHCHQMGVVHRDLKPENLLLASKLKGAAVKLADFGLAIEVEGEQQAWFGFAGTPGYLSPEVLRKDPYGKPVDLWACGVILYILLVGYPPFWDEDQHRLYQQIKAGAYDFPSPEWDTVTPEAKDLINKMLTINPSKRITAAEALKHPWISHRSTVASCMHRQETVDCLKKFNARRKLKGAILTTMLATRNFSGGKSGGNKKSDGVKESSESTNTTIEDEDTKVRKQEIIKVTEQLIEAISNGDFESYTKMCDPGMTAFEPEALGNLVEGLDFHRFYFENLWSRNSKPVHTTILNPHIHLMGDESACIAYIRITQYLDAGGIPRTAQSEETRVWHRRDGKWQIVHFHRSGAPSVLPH
Chain of Death-associated protein kinase 1 (Homo sapiens) (P53355 whole entry, looked up): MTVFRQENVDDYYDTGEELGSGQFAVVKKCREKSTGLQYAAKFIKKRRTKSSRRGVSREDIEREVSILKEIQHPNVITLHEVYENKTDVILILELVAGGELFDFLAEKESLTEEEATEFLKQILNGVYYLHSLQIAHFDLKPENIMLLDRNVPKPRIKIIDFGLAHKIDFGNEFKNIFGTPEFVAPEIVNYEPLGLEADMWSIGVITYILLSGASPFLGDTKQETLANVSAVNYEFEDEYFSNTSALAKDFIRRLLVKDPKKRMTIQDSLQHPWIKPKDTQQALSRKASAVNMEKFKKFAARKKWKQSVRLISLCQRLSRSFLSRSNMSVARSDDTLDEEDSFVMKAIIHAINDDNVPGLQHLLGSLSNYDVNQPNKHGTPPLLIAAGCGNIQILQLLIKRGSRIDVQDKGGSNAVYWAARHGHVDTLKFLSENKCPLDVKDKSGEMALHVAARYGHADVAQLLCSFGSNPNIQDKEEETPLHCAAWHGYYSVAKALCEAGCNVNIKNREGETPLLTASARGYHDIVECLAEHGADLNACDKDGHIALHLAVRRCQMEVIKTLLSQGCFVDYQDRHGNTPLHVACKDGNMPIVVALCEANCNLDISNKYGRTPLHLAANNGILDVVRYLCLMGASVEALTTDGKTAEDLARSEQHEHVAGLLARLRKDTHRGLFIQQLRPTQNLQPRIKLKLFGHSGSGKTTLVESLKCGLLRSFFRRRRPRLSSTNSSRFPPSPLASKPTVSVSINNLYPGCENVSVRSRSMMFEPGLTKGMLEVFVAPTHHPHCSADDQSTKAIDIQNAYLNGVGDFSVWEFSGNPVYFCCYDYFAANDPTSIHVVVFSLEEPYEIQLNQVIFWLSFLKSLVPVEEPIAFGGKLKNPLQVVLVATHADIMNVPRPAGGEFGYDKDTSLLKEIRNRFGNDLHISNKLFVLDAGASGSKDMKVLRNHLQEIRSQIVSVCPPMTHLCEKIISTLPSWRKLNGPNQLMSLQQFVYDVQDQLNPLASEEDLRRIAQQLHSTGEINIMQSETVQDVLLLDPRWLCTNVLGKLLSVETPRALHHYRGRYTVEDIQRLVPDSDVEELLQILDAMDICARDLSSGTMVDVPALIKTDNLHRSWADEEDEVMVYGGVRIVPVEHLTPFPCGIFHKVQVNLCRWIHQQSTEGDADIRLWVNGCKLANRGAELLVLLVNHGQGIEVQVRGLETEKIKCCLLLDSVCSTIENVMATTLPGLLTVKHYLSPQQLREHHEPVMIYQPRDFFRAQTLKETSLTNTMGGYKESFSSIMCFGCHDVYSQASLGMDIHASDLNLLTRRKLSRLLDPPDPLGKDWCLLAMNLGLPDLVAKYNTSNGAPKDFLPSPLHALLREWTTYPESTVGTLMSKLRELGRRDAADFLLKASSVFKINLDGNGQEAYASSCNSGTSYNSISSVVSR

| Compound | inhibition [1] | inhibition [2] | inhibition [3] | inhibition [4] | inhibition [5] | inhibition [6] | inhibition [7] | inhibition [8] | inhibition [9] | inhibition [10] | inhibition [11] | inhibition [12] | inhibition [13] | inhibition [14] | inhibition [15] | inhibition [16] | inhibition [17] | inhibition [18] | inhibition [19] | inhibition [20] |
| --- | --- | --- | --- | --- | --- | --- | --- | --- | --- | --- | --- | --- | --- | --- | --- | --- | --- | --- | --- | --- |
| COc1ccc(COc2ccc(Cc3cnc(N)nc3N)cc2OC)cc1 | 5.8% | 2.39% | 2.5% | 1.77% | 3.54% | 5.47% | 7.23% | 5.87% | 4.77% | 8.9% | 9.42% | 0.28% | 8.82% | 2.95% | 3.22% | 6.15% | 7.43% | 2.6% | 0.09% | 4.54% |
| CS(=O)(=O)Nc1ccc(N/C=C2\C(=O)Nc3ccccc32)cc1 | -2.22% | -2.44% | 4.73% | -0.09% | -1.35% | -0.22% | 5.75% | -1.67% | 10.4% | -1.81% | -2.55% | -2.55% | -4.45% | -1.85% | -1.69% | -2.11% | -2.88% | 3.85% | 23.8% | 0.83% |
| Nc1ncnc2occ(-c3ccc(NC(=O)Nc4cc(C(F)(F)F)cc(C(F)(F)F)c4)cc3)c12 | 2.09% | 2.95% | 1.63% | 0.17% | 3.99% | 1.83% | 5.4% | 1.45% | 2.14% | 1.57% | 3.18% | 0.95% | 1.34% | 0.92% | 0.1% | 2.58% | 4.92% | 0.83% | -0.19% | 3.3% |
| O=C(Nc1n[nH]c2nc(-c3ccco3)c(Br)cc12)C1CC1 | 2.92% | 3.12% | 4.6% | 1.47% | 2.02% | 3.44% | 4.35% | 2.64% | 2.71% | 3.14% | 4.49% | -0.15% | 1.73% | 1.86% | 1.26% | 2.91% | 3.6% | 2.45% | 2.7% | 4.8% |
| CS(=O)(=O)CCN(CC#N)Cc1ccc(-c2ccc3ncnc(Nc4ccc(OCc5cccc(F)c5)c(Cl)c4)c3c2)o1 | -2.02% | 1.25% | 2.48% | -2.98% | -0.45% | 0.28% | 2.55% | 0.67% | 1.7% | -0.47% | -1.52% | -4.32% | -2.59% | 0.26% | 0.64% | 0.54% | -0.02% | 0.76% | -0.29% | – |
| COc1cc2ncn(-c3cc(O[C@H](C)c4ccccc4Cl)c(C(N)=O)s3)c2cc1OC | 7.42% | 5.14% | 19.1% | -2.07% | -0.73% | 3.51% | -0.5% | -2.58% | -0.51% | -5.15% | -9.77% | 0.64% | 1.35% | -0.8% | -0.71% | -2.77% | -0.41% | 5.95% | 31.9% | 3.47% |
| O=C1NC(=O)C(c2cccc(Cl)c2)=C1Nc1ccc(O)c(Cl)c1 | 6.43% | 3.12% | 12% | 1.98% | 4.94% | 1.7% | 4.63% | 0.16% | 2.07% | 1.29% | 2.13% | -0.44% | -0.92% | 0.03% | 0.04% | -0.58% | 1.59% | 2.1% | 15.6% | 5.22% |
| CC1=C(C(=O)Nc2ccc3[nH]ncc3c2)C(c2ccc3ccccc3c2)CC(=O)N1 (centres undefined) | 0.99% | 0.33% | 3.19% | 1.12% | 0.1% | 0.95% | 3.91% | 1.29% | 4.21% | 0.55% | 0.51% | 0.76% | -1.57% | 0.66% | 0.45% | 0.74% | 2.13% | 1.86% | 3.48% | 0.58% |
| NS(=O)(=O)c1ccc(N/N=C2\C(=O)Nc3ccc(C(=O)NCCc4c[nH]cn4)cc32)cc1 | 10.6% | 8.76% | 32.5% | 0.01% | 0.46% | 4.59% | 17.2% | 4.59% | 18.3% | 4.26% | 12.4% | 1.45% | 0.59% | 2.48% | 2.03% | 3.95% | 3.57% | 16% | 61.4% | 8.6% |
| NC(=O)c1ccc(-c2nc(-c3ccccn3)c(-c3ccc4c(c3)OCO4)[nH]2)cc1 | 3.33% | 1.17% | 1.87% | 0.57% | 0.4% | -1.44% | 2.65% | 1.07% | 1.89% | 2.4% | 2.62% | -0.58% | -8.11% | 1.1% | 0.74% | 3.61% | 5.05% | 1.86% | 3.27% | 2.26% |
| CN1CCC(C(=O)Nc2n[nH]c3nnc(-c4ccccc4)cc23)CC1 | 3.81% | 3.23% | 3.34% | -0.65% | -2.3% | -2.79% | -0.12% | -1.11% | 3.84% | -2.19% | -2.32% | 0.57% | -0.83% | -0.36% | -0.73% | -1.34% | -1.95% | 4.01% | 5.96% | 3.75% |
| COc1ccc2cc(-c3c(-c4ccncc4)nc(-c4ccc([S+](C)[O-])cc4)n3C)ccc2c1 (centres undefined) | 3.37% | 2.81% | 3.06% | 0.45% | 1.25% | 3.28% | 4.03% | 2.27% | 2.52% | 3.27% | 4.63% | 0.5% | 5.77% | 1% | 0.92% | 2.16% | 2.35% | 3.1% | 3.73% | 2.34% |
| Nc1nc(-c2ccccn2)c(-c2ccc3ncccc3n2)s1 | 2.01% | 0.62% | 2.75% | -0.73% | -1.69% | 4.2% | 6.33% | 2.16% | 4.44% | 4.05% | 3.99% | 0.14% | -0.77% | 2.05% | 2.02% | 1.5% | 3.66% | 3.28% | 6.18% | 2.5% |
